# Assay results from PubChem BioAssay (EPA / NIEHS).
# Calls of active or inactive are those of the source. Rule for the calls: active = hit-call score of the fitted dose curve at least 0.9, where 1 is the maximum; inactive = score below 0.9.
# Assays:
# [1] = ATG_GLI_CIS: Attagene CIS-FACTORIAL HepG2 Assay for human Zinc Finger Protein GLI1 (AID 2282945); conditions: HepG2, Attagene cis-factorial reporter mRNA, GLI element; actives raise or lower the signal
# Outline: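 Transiently transfected HepG2 cells report endogenous transcription factor activity via cis-element-driven reporter units. After 24 h compound exposure, reporter mRNA was measured by RT-PCR with capillary electrophoresis; bidirectional fitting against DMSO baseline.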
# [2] = ATG_GRE_CIS: Attagene CIS-FACTORIAL HepG2 Assay for human Glucocorticoid Response Elements (GRE) (AID 2282947); conditions: HepG2 GRE cis-reporter, Attagene multiplex mRNA; actives raise or lower the signal
# Outline: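 Endogenous transcription factor activity is read through cis-element reporter constructs transiently transfected into HepG2 cells. After 24 h treatment, labelled RT-PCR products are resolved by capillary electrophoresis; DMSO sets baseline for bidirectional curve fitting.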
# [3] = ATG_ISRE_CIS: Attagene CIS-FACTORIAL HepG2 Assay for human Interferon Regulatory Factor 1 (IRF1) binding to an Interferon-Stimulated Response Element (ISRE) (AID 2282948); conditions: HepG2 ISRE cis-reporter (Attagene), mRNA transcription readout; actives raise or lower the signal
# Outline: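 Cell-based cis-reporter assay; HepG2; 24 h exposure; reporter mRNA by RT-PCR plus capillary electrophoresis fluorescence; activity in either direction scored relative to DMSO.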
# [4] = ATG_M_32_CIS: Attagene CIS-FACTORIAL HepG2 Assay for M32 Transcription Factor (Internal Marker) (AID 2282949); conditions: HepG2 Attagene cis-factorial M32 reporter, mRNA; actives raise or lower the signal;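 note: background control marker of the multiplexed CIS panel rather than a real target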
# Outline: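 Internal background marker read-out: RT-PCR/capillary electrophoresis fluorescence of reporter transcripts from transiently transfected HepG2 cells after 24 h chemical exposure. Activity fitted bidirectionally relative to DMSO negative control.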
# [5] = ATG_M_06_CIS: Attagene CIS-FACTORIAL HepG2 Assay for M06 Transcription Factor (Internal Marker) (AID 2282950); conditions: HepG2 Attagene CIS-FACTORIAL M06 internal marker reporter; actives raise or lower the signal
# Outline: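 Steps: transfect HepG2 with multiplexed cis-element reporter constructs; dose chemical 24 h; extract RNA with DNase treatment; reverse-transcribe, PCR-amplify, 6-FAM label, HpaI digest; separate fragments by capillary electrophoresis. Activity fitted both directions versus DMSO.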
# [6] = biological target: Hypoxia-inducible factor 1-alpha (Homo sapiens) (UniProt Q16665); test: ATG_HIF1a_CIS: Attagene CIS-FACTORIAL HepG2 Assay for human Hypoxia Inducible Factor 1 (HIF1A) (AID 2282951); conditions: HepG2 Attagene cis-factorial HIF1a reporter transcription; actives raise or lower the signal
# Outline: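 In this multiplexed cell assay, HepG2 cells bearing transfected cis reporters are dosed for 24 h and reporter mRNA is read by RT-PCR plus capillary electrophoresis; signal increases and decreases are both scored against DMSO.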
# [7] = biological target: Hepatocyte nuclear factor 6 (Homo sapiens) (UniProt Q9UBC0); test: ATG_HNF6_CIS: Attagene CIS-FACTORIAL HepG2 Assay for human Hepatocyte Nuclear Factor 6 (HNF6) (AID 2282952); conditions: HepG2 Attagene cis-factorial HNF6 reporter transcription; actives raise or lower the signal
# Outline: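 Reporter mRNA induction or loss in HepG2 after 24 h exposure; transient cis-MRTU transfection; fragments quantified by capillary electrophoresis; bidirectional analysis, DMSO as negative control.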
# [8] = biological target: Heat shock factor protein 1 (Homo sapiens) (UniProt Q00613); test: ATG_HSE_CIS: Attagene CIS-FACTORIAL HepG2 Assay for human Heat Shock Transcription Factor 1 (HSE) (AID 2282953); conditions: HepG2 HSE cis-reporter, Attagene RNA transcription; actives raise or lower the signal
# Outline: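 Cells were transfected with cis-element-driven reporter constructs, dosed for 24 h, then total RNA was reverse-transcribed and reporter cDNA amplified, FAM-labelled and digested with HpaI. Fragments were resolved by capillary electrophoresis; gain or loss was fitted against DMSO.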
# [9] = ATG_MRE_CIS: Attagene CIS-FACTORIAL HepG2 Assay for human Metal Responsive Element (MRE) (AID 2282954); conditions: HepG2 MRE cis-reporter transcription, Attagene multiplex; actives raise or lower the signal
# Outline: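 Fluorescent reporter fragments separated by capillary electrophoresis give mRNA induction for the MRE unit after 24 h treatment of transfected HepG2 cells. Endogenous transcription-factor activity is read; DMSO serves as negative control and baseline.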
# [10] = biological target: Paired box protein Pax-6 (Homo sapiens) (UniProt P26367); test: ATG_Pax6_CIS: Attagene CIS-FACTORIAL HepG2 Assay for human Paired Box 6 (PAX6) (AID 2282956); conditions: HepG2 CIS-FACTORIAL PAX6 reporter transcription, RNA readout; actives raise or lower the signal
# Outline: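 Multiplexed cis-reporter HepG2 system; 24 h treatment; reporter mRNA read by RT-PCR/CE fluorescence; bidirectional fit vs DMSO.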
# [11] = ATG_PPRE_CIS: Attagene CIS-FACTORIAL HepG2 Assay for human Peroxisome Proliferator-activated Response Element (PPRE) (AID 2282958); conditions: HepG2 PPRE cis-element reporter, Attagene transcription factor profiling; actives raise or lower the signal
# Outline: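 Multiplexed reporter transcription units under cis-regulatory promoters were transfected into HepG2 cells to capture endogenous factor activity. A 24 h incubation preceded RNA isolation and fluorescent RT-PCR fragment analysis.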
# [12] = ATG_RORE_CIS: Attagene CIS-FACTORIAL HepG2 Assay for human RAR-related Orphan Receptor Element (RORE) (AID 2282959); conditions: HepG2 Attagene cis-factorial RORE reporter, mRNA; actives raise or lower the signal
# Outline: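 Fluorescence intensity of reporter-specific cDNA fragments, separated by capillary electrophoresis, gives the signal. Source: HepG2 liver cells transiently transfected with cis-element reporters and exposed 24 h; DMSO-normalized bidirectional fit.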
# [13] = ATG_Sox_CIS: Attagene CIS-FACTORIAL HepG2 Assay for human SRY-box transcription factor (SOX) (AID 2282960); conditions: HepG2 Attagene cis-factorial SOX reporter, mRNA; actives raise or lower the signal
# Outline: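 After 24 h of chemical treatment, transfected HepG2 reporter cells are lysed for total RNA. Transcript levels come from RT-PCR with labelled primer extension and capillary electrophoresis, analysed bidirectionally versus DMSO.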
# [14] = biological target: Transcription factor Sp1 (Homo sapiens) (UniProt P08047); test: ATG_Sp1_CIS: Attagene CIS-FACTORIAL HepG2 Assay for human Specificity Protein 1 (Sp1) (AID 2282961); conditions: HepG2 Sp1 cis-reporter transcription, actives raise or lower the signal
# Outline: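 Sp1-driven reporter mRNA, read as capillary electrophoresis fluorescence after RT-PCR, in transiently transfected HepG2 cells dosed for 24 h; signal change in either direction relative to DMSO.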
# [15] = ATG_SREBP_CIS: Attagene CIS-FACTORIAL HepG2 Assay for human Sterol Regulatory Element Binding (SREBP) (AID 2282962); conditions: HepG2 Attagene cis-factorial SREBP reporter, mRNA; actives raise or lower the signal
# Outline: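 mRNA induction of transfected cis-promoter reporters in HepG2 cells, 24 h post-dose. Detection: RT-PCR with 6-FAM-labelled products, HpaI digest, capillary electrophoresis. DMSO served as negative control and baseline.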
# [16] = biological target: Signal transducer and activator of transcription 3 (Homo sapiens) (UniProt P40763); test: ATG_STAT3_CIS: Attagene CIS-FACTORIAL HepG2 Assay for human Signal Transducer and Activator of Transcription 3 (STAT3) (AID 2282963); conditions: HepG2, Attagene cis-factorial STAT3 reporter transcription; actives raise or lower the signal
# Outline: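 Values derive from bidirectional fits relative to DMSO of reporter mRNA levels, measured by RT-PCR with capillary electrophoresis, in HepG2 cells carrying transiently transfected cis-regulated reporter units and exposed 24 h.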
# [17] = ATG_PBREM_CIS: Attagene CIS-FACTORIAL HepG2 Assay for human Phenobarbital-responsive Enhancer Module (PBREM) (AID 2282955); conditions: HepG2 PBREM cis-reporter, Attagene multiplexed transcription; actives raise or lower the signal
# Outline: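 After a 24 h incubation with test chemical, transfected HepG2 cells yield total RNA; reporter-specific RT-PCR products are fluorescently labelled, HpaI-digested and resolved by capillary electrophoresis against ROX size standards.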
# [18] = ATG_PXRE_CIS: Attagene CIS-FACTORIAL HepG2 Assay for human Pregnane X Receptor Element (PXRE) (AID 2282957); conditions: HepG2 Attagene CIS-FACTORIAL PXRE reporter, mRNA; actives raise or lower the signal
# Outline: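 Transiently transfected HepG2 cells were dosed and incubated for 24 h. RNA was then isolated, DNase-treated, reverse-transcribed and reporter sequences amplified. Labeled, HpaI-digested fragments were quantified by capillary electrophoresis against DMSO.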
# [19] = ATG_TA_CIS: Attagene CIS-FACTORIAL HepG2 Assay for human TA Basal Promoter (AID 2282964); conditions: HepG2 Attagene CIS-factorial TA basal promoter reporter; actives raise or lower the signal
# Outline: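 Steps: transfect HepG2 with MRTUs; dose 24 h; isolate RNA, DNase-treat, reverse-transcribe; PCR and FAM-label reporter cDNA; digest with HpaI 2h at 37 C; run capillary electrophoresis. Activity fitted both directions against DMSO.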
# Hypoxia-inducible factor 1-alpha (Homo sapiens), sequence (Q16665 whole entry, looked up): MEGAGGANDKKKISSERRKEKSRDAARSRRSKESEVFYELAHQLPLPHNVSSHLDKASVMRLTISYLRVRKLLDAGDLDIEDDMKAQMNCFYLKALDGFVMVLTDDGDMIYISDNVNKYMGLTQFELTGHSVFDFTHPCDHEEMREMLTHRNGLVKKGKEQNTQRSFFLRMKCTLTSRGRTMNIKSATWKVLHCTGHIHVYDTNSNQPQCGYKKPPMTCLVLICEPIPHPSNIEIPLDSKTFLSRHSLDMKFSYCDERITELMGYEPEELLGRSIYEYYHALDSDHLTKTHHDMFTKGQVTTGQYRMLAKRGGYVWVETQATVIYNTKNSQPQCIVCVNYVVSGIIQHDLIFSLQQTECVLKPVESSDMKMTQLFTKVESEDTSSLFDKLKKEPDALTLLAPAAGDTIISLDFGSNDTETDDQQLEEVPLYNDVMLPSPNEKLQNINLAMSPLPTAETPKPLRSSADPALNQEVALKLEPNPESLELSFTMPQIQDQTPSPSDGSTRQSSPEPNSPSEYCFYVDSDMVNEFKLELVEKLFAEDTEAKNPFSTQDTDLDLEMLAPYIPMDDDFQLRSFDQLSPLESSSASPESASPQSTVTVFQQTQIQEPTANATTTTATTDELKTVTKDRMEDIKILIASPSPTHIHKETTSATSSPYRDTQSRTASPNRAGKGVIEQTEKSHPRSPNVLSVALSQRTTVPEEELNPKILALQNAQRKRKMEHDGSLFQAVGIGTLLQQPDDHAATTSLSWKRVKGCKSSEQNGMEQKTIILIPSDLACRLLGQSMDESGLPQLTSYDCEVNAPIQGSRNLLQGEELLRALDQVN
# Heat shock factor protein 1 (Homo sapiens), sequence (Q00613 whole entry, looked up, the tested form may be a part): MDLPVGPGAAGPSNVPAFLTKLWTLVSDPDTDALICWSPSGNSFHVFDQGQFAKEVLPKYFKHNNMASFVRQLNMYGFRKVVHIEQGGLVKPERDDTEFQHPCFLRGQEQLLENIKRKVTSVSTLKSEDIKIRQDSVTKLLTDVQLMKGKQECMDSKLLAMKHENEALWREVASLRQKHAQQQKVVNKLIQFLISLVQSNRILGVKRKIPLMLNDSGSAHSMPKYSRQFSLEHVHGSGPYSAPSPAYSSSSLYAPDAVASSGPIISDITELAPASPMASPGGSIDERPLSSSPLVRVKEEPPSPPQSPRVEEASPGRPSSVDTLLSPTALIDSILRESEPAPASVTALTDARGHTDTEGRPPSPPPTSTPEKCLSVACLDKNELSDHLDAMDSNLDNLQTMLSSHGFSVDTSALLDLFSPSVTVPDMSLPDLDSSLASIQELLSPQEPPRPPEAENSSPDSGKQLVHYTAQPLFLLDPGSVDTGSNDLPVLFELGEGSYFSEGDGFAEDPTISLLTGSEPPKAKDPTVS
# Paired box protein Pax-6 (Homo sapiens), sequence (P26367 whole entry, looked up): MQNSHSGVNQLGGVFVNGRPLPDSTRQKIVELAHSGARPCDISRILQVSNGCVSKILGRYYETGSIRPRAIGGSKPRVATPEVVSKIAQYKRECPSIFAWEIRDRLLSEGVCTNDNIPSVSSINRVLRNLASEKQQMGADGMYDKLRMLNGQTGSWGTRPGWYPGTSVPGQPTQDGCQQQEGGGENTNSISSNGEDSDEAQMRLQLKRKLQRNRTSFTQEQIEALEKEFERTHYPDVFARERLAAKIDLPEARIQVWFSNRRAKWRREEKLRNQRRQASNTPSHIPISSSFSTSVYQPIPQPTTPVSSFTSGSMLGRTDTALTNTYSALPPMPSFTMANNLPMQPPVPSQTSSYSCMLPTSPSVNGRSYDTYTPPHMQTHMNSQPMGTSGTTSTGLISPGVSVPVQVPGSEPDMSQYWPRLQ
# Transcription factor Sp1 (Homo sapiens), sequence (P08047 whole entry, looked up): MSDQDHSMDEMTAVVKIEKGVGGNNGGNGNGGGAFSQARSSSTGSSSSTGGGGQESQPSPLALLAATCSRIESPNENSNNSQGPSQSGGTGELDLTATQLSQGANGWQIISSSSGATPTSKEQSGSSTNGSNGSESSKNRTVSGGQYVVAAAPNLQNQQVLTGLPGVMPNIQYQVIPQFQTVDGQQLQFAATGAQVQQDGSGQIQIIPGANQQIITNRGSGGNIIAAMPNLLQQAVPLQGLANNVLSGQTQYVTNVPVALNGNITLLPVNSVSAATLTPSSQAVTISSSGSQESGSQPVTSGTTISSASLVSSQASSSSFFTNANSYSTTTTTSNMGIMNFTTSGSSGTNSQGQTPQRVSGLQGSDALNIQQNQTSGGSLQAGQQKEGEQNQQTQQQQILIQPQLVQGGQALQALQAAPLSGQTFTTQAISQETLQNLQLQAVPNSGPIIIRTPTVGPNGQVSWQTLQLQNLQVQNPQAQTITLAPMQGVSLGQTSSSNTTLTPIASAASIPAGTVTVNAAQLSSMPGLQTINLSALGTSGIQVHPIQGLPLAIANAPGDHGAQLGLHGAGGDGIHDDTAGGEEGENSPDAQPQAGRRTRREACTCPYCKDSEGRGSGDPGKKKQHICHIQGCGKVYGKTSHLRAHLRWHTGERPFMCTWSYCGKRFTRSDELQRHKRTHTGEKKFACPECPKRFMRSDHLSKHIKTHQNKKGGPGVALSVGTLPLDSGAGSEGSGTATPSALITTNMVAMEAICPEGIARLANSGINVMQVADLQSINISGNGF
# Hepatocyte nuclear factor 6 (Homo sapiens), sequence (Q9UBC0 whole entry, looked up, the tested form may be a part): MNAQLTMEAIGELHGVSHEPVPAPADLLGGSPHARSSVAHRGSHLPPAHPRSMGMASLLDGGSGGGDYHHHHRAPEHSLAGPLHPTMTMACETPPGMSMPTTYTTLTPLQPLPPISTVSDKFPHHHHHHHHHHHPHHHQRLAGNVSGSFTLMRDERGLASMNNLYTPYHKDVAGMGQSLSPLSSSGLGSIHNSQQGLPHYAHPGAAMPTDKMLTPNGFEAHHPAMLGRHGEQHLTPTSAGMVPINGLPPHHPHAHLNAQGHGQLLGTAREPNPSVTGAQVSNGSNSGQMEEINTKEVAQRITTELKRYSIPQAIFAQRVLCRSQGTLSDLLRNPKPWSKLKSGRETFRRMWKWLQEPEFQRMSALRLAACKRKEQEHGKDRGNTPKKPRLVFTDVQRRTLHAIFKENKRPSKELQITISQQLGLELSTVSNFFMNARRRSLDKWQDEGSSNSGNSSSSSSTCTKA
# Signal transducer and activator of transcription 3 (Homo sapiens), sequence (P40763 whole entry, looked up): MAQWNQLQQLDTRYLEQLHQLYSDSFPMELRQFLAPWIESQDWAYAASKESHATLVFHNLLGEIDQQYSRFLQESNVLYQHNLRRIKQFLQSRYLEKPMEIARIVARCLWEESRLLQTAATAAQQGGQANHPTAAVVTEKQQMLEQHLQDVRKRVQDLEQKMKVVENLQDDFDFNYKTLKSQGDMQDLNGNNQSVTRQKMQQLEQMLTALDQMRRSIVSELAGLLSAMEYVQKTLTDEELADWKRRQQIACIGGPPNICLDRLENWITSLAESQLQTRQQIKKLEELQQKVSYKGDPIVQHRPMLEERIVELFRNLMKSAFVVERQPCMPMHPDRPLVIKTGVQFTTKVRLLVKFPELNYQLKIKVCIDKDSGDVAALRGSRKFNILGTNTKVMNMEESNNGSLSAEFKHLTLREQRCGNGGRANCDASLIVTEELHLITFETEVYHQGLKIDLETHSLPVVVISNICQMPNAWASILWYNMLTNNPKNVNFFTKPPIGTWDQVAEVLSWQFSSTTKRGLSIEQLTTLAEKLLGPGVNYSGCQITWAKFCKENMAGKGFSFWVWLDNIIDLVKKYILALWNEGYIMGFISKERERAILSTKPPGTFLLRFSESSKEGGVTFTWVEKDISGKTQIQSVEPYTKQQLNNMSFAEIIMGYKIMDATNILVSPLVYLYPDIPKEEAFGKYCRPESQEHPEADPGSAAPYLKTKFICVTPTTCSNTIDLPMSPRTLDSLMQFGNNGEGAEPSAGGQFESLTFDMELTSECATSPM
SMILES,outcome [1],outcome [2],outcome [3],outcome [4],outcome [5],outcome [6],outcome [7],outcome [8],outcome [9],outcome [10],outcome [11],outcome [12],outcome [13],outcome [14],outcome [15],outcome [16],outcome [17],AC50 [18],outcome [19],outcome [18]
C=CCCCCCCCCO,inactive,inactive,inactive,inactive,inactive,inactive,inactive,inactive,inactive,inactive,inactive,inactive,inactive,inactive,inactive,inactive,–,–,–,–
O=C(Oc1ccccc1)c1ccccc1C(=O)Oc1ccccc1,inactive,inactive,inactive,inactive,inactive,inactive,inactive,inactive,–,inactive,–,inactive,inactive,inactive,inactive,inactive,inactive,24.6 µM (active),–,–
CCCCOCCOC(=O)COc1ccc(Cl)cc1Cl,inactive,inactive,inactive,inactive,inactive,inactive,inactive,inactive,inactive,inactive,–,inactive,inactive,inactive,inactive,inactive,–,39.9 µM (active),inactive,–
C=C(C)C(=O)OCCCCCCCCCCCC,inactive,inactive,inactive,inactive,inactive,inactive,inactive,inactive,–,inactive,inactive,inactive,inactive,inactive,inactive,–,–,30.9 µM (active),inactive,–
COCC(=O)O,inactive,inactive,inactive,inactive,inactive,inactive,inactive,inactive,inactive,–,inactive,inactive,inactive,inactive,inactive,inactive,–,–,inactive,inactive
CC(C)(O)Cc1ccccc1,inactive,inactive,–,inactive,inactive,inactive,inactive,inactive,–,inactive,inactive,inactive,inactive,inactive,inactive,inactive,inactive,–,inactive,inactive
CC1=CC(C)C(C=O)CC1 (stereo unspecified),inactive,inactive,–,inactive,inactive,inactive,inactive,–,inactive,inactive,–,inactive,inactive,inactive,inactive,inactive,inactive,–,inactive,–
COC(=O)c1ccc(C(=O)OC)c(C(=O)OC)c1,inactive,inactive,inactive,inactive,inactive,inactive,–,inactive,inactive,inactive,inactive,inactive,inactive,inactive,inactive,–,inactive,–,inactive,inactive
CC(=O)OC(C)c1ccccc1 (stereo unspecified),inactive,inactive,inactive,inactive,inactive,inactive,–,–,inactive,–,–,inactive,inactive,inactive,inactive,inactive,inactive,37.6 µM (active),inactive,–
